Source: PubChem BioAssay AID651616 (The Scripps Research Institute Molecular Screening Center, 2012)
The campaign covered roughly 5,600 compounds. About 4,400 (79%) were called active. No stated cut-off is given here; in the data, active means inhibition above about 27%; inactive means the rest. The set was probably picked from earlier hits. The list is a sample of the results.

These compounds were tested against Fructose-bisphosphate aldolase (Mycobacterium tuberculosis (strain ATCC 25618 / H37Rv)) (UniProt P9WQA3) (assay: M. tuberculosis aldolase blockers, biochemical, fluorescence, strain H37Rv, confirmation (AID 651616;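 further: 0% = vehicle wells and 100% = reference inhibitor wells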)). Details: purified M. tuberculosis FBA, fluorescence read-out, at 1 µM, stronger effect = higher value.
Sequence of Fructose-bisphosphate aldolase (Mycobacterium tuberculosis (strain ATCC 25618 / H37Rv)) (P9WQA3 whole entry, looked up): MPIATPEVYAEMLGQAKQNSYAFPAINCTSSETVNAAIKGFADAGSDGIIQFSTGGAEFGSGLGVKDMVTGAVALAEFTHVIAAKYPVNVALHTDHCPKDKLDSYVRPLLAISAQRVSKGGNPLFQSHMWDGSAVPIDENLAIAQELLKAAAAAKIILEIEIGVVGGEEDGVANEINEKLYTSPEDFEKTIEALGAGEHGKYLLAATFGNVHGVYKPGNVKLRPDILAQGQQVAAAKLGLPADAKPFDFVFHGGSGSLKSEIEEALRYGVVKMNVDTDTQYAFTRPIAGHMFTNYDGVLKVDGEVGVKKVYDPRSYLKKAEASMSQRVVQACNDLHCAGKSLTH

Row | Compound | inhibition
1 | COc1ccc(-c2cc(C(=O)N(C)Cc3ccccc3)c3ccccc3n2)cc1 | -2.17% (inactive)
2 | CCc1c(C)nc2cc(C)[nH]n2c1=O | 45.6% (active)
3 | CC(=O)N1C(=O)/C(=C2\SC(=S)N(NC(=O)c3ccc(O)cc3)C2=O)c2ccccc21 | 10.4% (inactive)
4 | Cc1cc(C)c2nc(-c3ccco3)cc(C(=O)O)c2c1 | 3.93% (inactive)
5 | CC(C)C1Nc2c(C(=O)O)cccc2C(Nc2ccccc2C(=O)O)C1(C)C (centres undefined) | 95.8% (active)
6 | Cc1ccsc1C(=O)N[C@@H](C)c1nnc2ccccn12 | 125% (active)
7 | CCOc1ccc(-c2nnc(-c3ccco3)o2)cc1 | 106% (active)
8 | COc1ccc(-c2ccc(C(=O)NC(C)C)c3occc23)c(C)c1 | 112% (active)
9 | COC(=O)CSc1nc(C)c2ccc(OC)cc2n1 | -3.91% (inactive)
10 | CCC(=O)Nc1c(S(=O)(=O)c2ccccc2)c2nc3ccccc3nc2n1Cc1ccccc1 | 173% (active)
11 | N#CC1(Nc2ccc3c4c(cccc24)CC3)CCCCC1 | 119% (active)
12 | Cc1cc(C)c2c(n1)sc1c(=O)n(-c3ccccc3)c(=O)[nH]c12 | 75.8% (active)
13 | COC(=O)c1noc(C)c1-c1ccnn1C(=O)c1ccc(Cl)cc1 | 57.6% (active)
14 | CC1(C(=O)NCc2ccc(F)c(F)c2)Cc2c(-c3ccc4c(c3)OCO4)ccnc2O1 (centres undefined) | 155% (active)
15 | Cc1ccc(-c2nc3ccccc3c(=O)n2-c2ccc(Br)cn2)cc1 | 98.1% (active)
16 | CC(C)=NN1C(=O)c2ccccc2NC1(C)C | 178% (active)
17 | CCOC(=O)COc1nc(C)cc(C(F)(F)F)c1C#N | 39.2% (active)
18 | C=CCn1c(CCNC(=O)c2ccccc2F)nnc1SCC(=O)Nc1ccc(OC)cc1 | 586% [above what the read-out allows, likely interference] (active)
19 | CN(CCc1ccccn1)S(=O)(=O)c1ccc2c3c(cccc13)C(=O)N2 | 130% (active)
20 | Cn1cc(-c2ccccc2)cc(C#N)c1=O | 79.6% (active)
21 | Fc1ccc(COc2cccc(-c3n[nH]c(=S)o3)c2)cc1 | 169% (active)
22 | CCNC(=S)Nc1ccc2c(c1)c(=O)n(C)n2Cc1ccc(Cl)cc1 | 3.5% (inactive)
23 | COc1ccc2c(c1)cc1n2CCN=C1NN | 108% (active)
24 | Cc1ccc2nc(/C(C#N)=C\c3ccc(OC(=O)c4cccs4)cc3)[nH]c2c1 | 53.5% (active)
25 | O=C1CC2(CCCCC2)Oc2ccc(OCC(=O)N3CCOCC3)cc21 | 4.05% (inactive)

Row | Compound | inhibition
26 | COc1cc2nc(N3CCN(C(=O)[C@@H]4CCCO4)CC3)nc(N)c2cc1OC | 109% (active)
27 | O=C(Nc1ccc(-c2nnc(-c3ccccc3)o2)cc1)C1CCCO1 (centres undefined) | 1.4% (inactive)
28 | CN(C(=O)COc1ccccc1)c1nnc(-c2ccncc2)s1 | 830% [above what the read-out allows, likely interference] (active)
29 | CCN(C(=O)Nc1cccc2ccccc12)c1ccccc1 | 164% (active)
30 | COc1ccccc1N1N=C(c2cccs2)CC1c1ccccc1 (centres undefined) | 46.8% (active)
31 | COCCCNC(=S)NCCNc1nc2cc(C)c(C)cc2cc1C#N | 91.5% (active)
32 | COC(=O)c1c(C)c(C)nc(N)c1C#N | 56.3% (active)
33 | COCCNc1nc(-n2nc(C)cc2C)nc2sc3c(c12)CCCC3 | 109% (active)
34 | Cc1cc(C)c2nc3nc(C)cc(C)c3c(N)c2c1 | 41.1% (active)
35 | CN(CCOc1ccccc1)C(=O)c1cc(-c2ccco2)nc2ccccc12 | 5.04% (inactive)
36 | COc1ccc(NC(=O)CN(C)C(=O)c2cc(-c3ccc(C)o3)nc3ccccc23)cc1 | 79.1% (active)
37 | CCc1ccc(-c2cc(C(=O)NCc3ccco3)c3ccccc3n2)s1 | -6.79% (inactive)
38 | COc1ccc(C2NC(=O)c3ccccc3N2)cc1 (centres undefined) | 146% (active)
39 | O=C(CCc1ccccc1)Nc1cccc(-c2nnc(-c3ccco3)o2)c1 | 91% (active)
40 | Cc1cc(S(=O)(=O)c2cc3ccc(O)c(C)c3oc2=O)ccc1F | 44.7% (active)
41 | COc1ccc(NC(=O)N2CCC(Cc3ccccc3)CC2)cc1 | 40.8% (active)
42 | COc1ccccc1NC(=O)COc1ccc(C(=O)OCC(=O)N(C(C)C)C(C)C)cc1OC | 0.36% (inactive)
43 | O=C(NCCN1CCN(Cc2ccccc2)CC1)c1cc2c(=O)[nH]c3ccccc3c2s1 | 133% (active)
44 | CCN1CCN(C(=O)c2cc3cc4ccc(OC)cc4nc3s2)CC1 | 96.2% (active)
45 | O=C(Nc1cccc2ccccc12)N1CCC2(CC1)OCCO2 | 124% (active)
46 | Cc1ccc2nc(-c3ccco3)c(Cc3cccc(Cl)c3)n2c1 | 94.1% (active)
47 | COc1ccc(C2C3=C(CCCC3=O)N(CC(=O)O)C3=C2C(=O)CCC3)cc1 | 128% (active)
48 | COC(=O)c1c(-c2ccsc2)oc2ccc(-c3cc(OC)c(OC)c(OC)c3)cc12 | 2.75% (inactive)
49 | Cc1cc(=O)oc2c3c(cc(OCC(=O)NCC(O)c4ccccc4)c12)OC(C)(C)CC3 (centres undefined) | 62% (active)
